Experiment [1] has as its target Cytochrome P450 2C9 (Homo sapiens) (UniProt P11712). As to the kind of experiment: qHTS Assay for Inhibitors and Substrates of Cytochrome P450 2C9 (AID 883). Note: nearly all actives have a fitted effect of over 60% in size. In a few lines:
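Signal: luciferase luminescence reporting luciferin produced by CYP2C9. Conditions: 10nM enzyme, Luciferin-H 100uM at KM, 25mM KPO4, 37C, 60 min NADPH-driven reaction. Reference: 57uM sulphaphenazole as 100% inhibition.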
On the technique in general: In qHTS, concentration-response curves come from the screen itself.

The target in experiment [2] is Cytochrome P450 3A4 (Homo sapiens) (UniProt P08684). Nature of the experiment: qHTS Assay for Inhibitors and Substrates of Cytochrome P450 3A4 (AID 884). For activity change, negative = inhibition: series mostly up to about 57 µM. Note: nearly all actives have a fitted effect of over 50% in size. Note: potency is the fitted concentration of half-maximal effect. In a few lines:
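20 nM human CYP3A4 with 25 uM Luciferin-PPXE (at KM) in 200 mM KPO4, preincubated 10 min with compound; NADPH regeneration started a 60 min RT reaction. Luciferin detected by luminescence, normalized to 57 uM ketoconazole as full inhibition.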

Experiment [3] deals with Cytochrome P450 2D6 (Homo sapiens) (UniProt P10635). As to the kind of experiment: qHTS Assay for Inhibitors and Substrates of Cytochrome P450 2D6 (AID 891).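 Note: luciferin methyl ether substrate demethylated by CYP2D6 with NADPH regeneration; nearly all actives have a fitted effect of over 60% in size.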 In a few lines: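 Human CYP2D6 (5 nM) with 30 uM Luciferin-ME EGE (at Km) in 100 mM KPO4, compound preincubated 10 min, then NADPH regeneration system for 60 min at room temperature. Luciferin read by luminescence; normalized to 1.43 uM quinidine.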
Chain of Cytochrome P450 2D6 (Homo sapiens) (P10635 whole entry, looked up): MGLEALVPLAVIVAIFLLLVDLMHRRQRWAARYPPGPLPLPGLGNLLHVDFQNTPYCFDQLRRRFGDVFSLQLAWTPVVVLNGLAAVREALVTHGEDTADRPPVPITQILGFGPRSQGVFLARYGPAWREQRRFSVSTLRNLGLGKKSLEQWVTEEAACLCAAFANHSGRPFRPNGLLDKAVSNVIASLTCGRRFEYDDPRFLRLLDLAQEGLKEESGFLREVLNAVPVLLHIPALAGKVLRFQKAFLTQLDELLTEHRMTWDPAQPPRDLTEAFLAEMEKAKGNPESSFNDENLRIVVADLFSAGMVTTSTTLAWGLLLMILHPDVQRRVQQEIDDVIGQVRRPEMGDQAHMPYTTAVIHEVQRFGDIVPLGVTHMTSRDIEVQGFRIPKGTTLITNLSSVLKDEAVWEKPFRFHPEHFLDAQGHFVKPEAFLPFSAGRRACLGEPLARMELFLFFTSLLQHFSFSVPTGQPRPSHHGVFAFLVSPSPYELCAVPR

For experiment [4], the target named is Cytochrome P450 2C19 (Homo sapiens) (UniProt P33261). As to the kind of experiment: qHTS Assay for Inhibitors and Substrates of Cytochrome P450 2C19 (AID 899). Note: nearly all actives have a fitted effect of over 60% in size. Note: potency is the fitted concentration of half-maximal effect. In a few lines: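 Signal comes from luciferase acting on luciferin released by CYP2C19-mediated hydroxylation of Luciferin-H EGE, 10uM (KM). Assay mix: 5nM enzyme, 50mM KPO4; 60 min at 37C with NADPH regeneration. Data normalized against 57uM ketoconazole.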
Chain of Cytochrome P450 2C19 (Homo sapiens) (P33261 whole entry, looked up): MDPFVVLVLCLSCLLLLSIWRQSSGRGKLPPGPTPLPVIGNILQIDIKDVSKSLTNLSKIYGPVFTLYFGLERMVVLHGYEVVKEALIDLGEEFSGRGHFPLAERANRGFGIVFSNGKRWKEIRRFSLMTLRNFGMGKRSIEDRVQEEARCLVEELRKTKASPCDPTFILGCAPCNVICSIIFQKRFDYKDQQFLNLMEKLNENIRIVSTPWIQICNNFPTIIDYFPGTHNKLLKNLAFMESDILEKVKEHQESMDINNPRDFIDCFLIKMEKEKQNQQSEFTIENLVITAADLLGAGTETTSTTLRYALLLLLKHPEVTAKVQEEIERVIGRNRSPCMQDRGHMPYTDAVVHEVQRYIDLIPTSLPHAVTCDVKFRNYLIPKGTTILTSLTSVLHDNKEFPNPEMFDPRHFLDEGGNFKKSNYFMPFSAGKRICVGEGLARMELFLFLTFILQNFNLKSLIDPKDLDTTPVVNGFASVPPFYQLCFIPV

The source of these data is PubChem BioAssay (NCATS).

Results filed as inconclusive are left out. Unmarked numbers belong to inactive results. Active and inactive are the calls of the source. Calls come from the whole dose curve; as a rule, active = well fitted inhibition curve with a large enough effect; inconclusive = small, poorly fitted or top-dose-only effect; inactive = no such curve, though single readings can be large or run the other way.
% is set by controls: 0 for no effect and ±100 for the full control effect.

Chain of Cytochrome P450 3A4 (Homo sapiens) (P08684 whole entry, looked up): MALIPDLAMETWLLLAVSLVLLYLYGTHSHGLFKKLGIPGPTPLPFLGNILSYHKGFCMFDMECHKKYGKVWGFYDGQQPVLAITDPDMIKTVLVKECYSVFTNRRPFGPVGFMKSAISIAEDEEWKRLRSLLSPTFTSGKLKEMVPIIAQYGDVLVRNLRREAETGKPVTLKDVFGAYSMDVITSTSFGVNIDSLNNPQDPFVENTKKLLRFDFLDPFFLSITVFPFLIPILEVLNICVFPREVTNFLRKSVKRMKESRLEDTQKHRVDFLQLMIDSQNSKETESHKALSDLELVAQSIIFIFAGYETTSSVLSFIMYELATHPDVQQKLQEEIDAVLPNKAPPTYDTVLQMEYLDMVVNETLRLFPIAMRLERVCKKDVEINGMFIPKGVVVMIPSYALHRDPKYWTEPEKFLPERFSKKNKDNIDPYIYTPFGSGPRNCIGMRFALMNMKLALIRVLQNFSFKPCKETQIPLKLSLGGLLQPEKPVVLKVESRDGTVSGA
Chain of Cytochrome P450 2C9 (Homo sapiens) (P11712 whole entry, looked up): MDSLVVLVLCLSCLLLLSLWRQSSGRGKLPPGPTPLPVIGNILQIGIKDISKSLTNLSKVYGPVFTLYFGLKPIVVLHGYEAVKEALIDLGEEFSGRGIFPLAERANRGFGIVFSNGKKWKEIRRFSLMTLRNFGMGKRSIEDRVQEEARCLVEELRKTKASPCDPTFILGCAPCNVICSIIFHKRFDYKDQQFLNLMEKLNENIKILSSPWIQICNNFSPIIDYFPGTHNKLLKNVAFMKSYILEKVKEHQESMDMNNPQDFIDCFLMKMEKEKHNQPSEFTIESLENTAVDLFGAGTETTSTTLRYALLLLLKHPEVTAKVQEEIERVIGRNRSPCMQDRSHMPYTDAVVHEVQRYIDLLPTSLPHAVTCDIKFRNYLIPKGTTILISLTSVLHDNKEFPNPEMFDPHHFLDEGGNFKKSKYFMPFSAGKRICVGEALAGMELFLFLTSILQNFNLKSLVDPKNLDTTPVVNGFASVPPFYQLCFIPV

For `COC(=O)NC(CC(C)=O)c1ccc(Cl)cc1` (stereo unspecified), the Potency result in experiment [1], in experiment [3] and in experiment [4] was “inactive” each time. Besides, the activity change, negative = inhibition in experiment [2] was -19.1% [at 11.4 µM].
As to `CCOC(=O)OCC1OC(C#CC(C)(C)C)C=CC1OC(=O)OCC` (stereo unspecified), the Potency entry in experiment [1] and in experiment [3] was “inactive” in each case. The activity change, negative = inhibition in experiment [2] is -18.5% [at 11.4 µM]. Moreover, the Potency in experiment [4] was 2510 nM (active).
Turning to `COCC#Cc1ccc(C2NC(C(=O)O)CCC2C)cc1` (stereo unspecified), the Potency entry in experiment [1], in experiment [3] and in experiment [4] was “inactive” in each case. The activity change, negative = inhibition in experiment [2] is -8.92% [at 11.4 µM].
Consider `CC1CCC(C(=O)O)NC1c1cccc(N2CCOCC2)c1` (stereo unspecified), for which the Potency entry in experiment [1], in experiment [3] and in experiment [4] was “inactive” in each case. The activity change, negative = inhibition in experiment [2] is -10.3% [at 11.4 µM].
Turning to `COC(=O)NC(c1ccccc1)[C@@]1(C(=O)OC)CCCC1=O` (stereo partly specified), the Potency entry in experiment [1], in experiment [3] and in experiment [4] was “inactive” each time. Further, the activity change, negative = inhibition in experiment [2] was -15.7% [at 11.4 µM].
In the case of `CN1CCc2nc(-c3ccccc3)c(-c3ccccc3)cc2C1`, the Potency entry in experiment [1], in experiment [3] and in experiment [4] was “inactive” each time. Besides, in experiment [2], the activity change, negative = inhibition is -24.2% [at 11.4 µM].
As to `CCN1C(C)=C(C(=O)OC)C(c2ccccc2)N2C(=O)[C@@]3(C(=O)OC)O[C@@]12C1C(=O)N(c2ccccc2)C(=O)C13` (stereo partly specified), the Potency entry in experiment [1], in experiment [3] and in experiment [4] was “inactive” each time. In experiment [2], the activity change, negative = inhibition was -20.6% [at 11.4 µM].
Consider `CC(=O)Nc1ccc(C2NC(C(=O)O)CCC2C)cc1` (stereo unspecified), for which the Potency result in experiment [1], in experiment [3] and in experiment [4] was “inactive” in each case. In addition, in experiment [2], the activity change, negative = inhibition is -21% [at 11.4 µM].
`C=CCC(O)CC1C2C(CC(O)CC=C)C3C1C3C2OC(C)(C)C` (stereo unspecified): the Potency entry in experiment [1] and in experiment [3] was “inactive” in each case. Moreover, the Potency in experiment [2] is 1580 nM (active); in experiment [4] it was 794 nM (active).
On to `CC(=O)OCC1OC(C#CC2=CCCCC2)C=CC1OC(C)=O` (stereo unspecified), for which the Potency entry in experiment [1], in experiment [3] and in experiment [4] was “inactive” throughout. Further, the activity change, negative = inhibition in experiment [2] is -27.5% [at 11.4 µM].
Take `C=CCOCC1CN2C(CCC(C)C2c2ccc(Br)cc2)C(=O)O1` (stereo unspecified): the Potency result in experiment [1], in experiment [3] and in experiment [4] was “inactive” each time. Further, the activity change, negative = inhibition in experiment [2] is -11.7% [at 11.4 µM].
In the case of `Cc1cc(=O)oc2cc(OC3C=CC(C#CC(C)(C)C)OC3CO)ccc12` (stereo unspecified), the Potency entry in experiment [1], in experiment [3] and in experiment [4] was “inactive” throughout. Also, in experiment [2], the activity change, negative = inhibition was -2.04% [at 11.4 µM].
`COC(=O)NC(c1ccc(Cl)cc1)C(C(C)=O)C(=O)OC` (stereo unspecified): the Potency result in experiment [1] and in experiment [3] was “inactive” each time. Moreover, the activity change, negative = inhibition in experiment [2] is -15.4% [at 11.4 µM]. The Potency in experiment [4] was 1580 nM (active).
With `CC1(C)OC(C(O)(c2cccc3c2oc2ccccc23)c2cccc3c2oc2ccccc23)C(C(O)(c2cccc3c2oc2ccccc23)c2cccc3c2oc2ccccc23)O1` (stereo unspecified), the Potency result in experiment [1], in experiment [3] and in experiment [4] was “inactive” in each case. For the same molecule, in experiment [2], the activity change, negative = inhibition is -15.2% [at 11.4 µM].
As to `Cc1ccc(C#CC2C=CC(Oc3ccc4c(c3)OCO4)C(CO)O2)c(C)c1` (stereo unspecified), the Potency result in experiment [1], in experiment [3] and in experiment [4] was “inactive” each time. For the same molecule, in experiment [2], the activity change, negative = inhibition was -16.9% [at 11.4 µM].
For `CC1(C)Oc2cc3c(cc2O1)OC(C)(C)O3`, the Potency entry in experiment [1], in experiment [3] and in experiment [4] was “inactive” throughout. For the same molecule, the activity change, negative = inhibition in experiment [2] was -26.4% [at 11.4 µM].
With `O=C1/C(=C/c2ccccc2)Oc2ccccc21`, the Potency entry in experiment [1], in experiment [3] and in experiment [4] was “inactive” each time. Further, in experiment [2], the activity change, negative = inhibition is -8.26% [at 11.4 µM].
On to `CC1CCC(C(=O)O)NC1c1cccc(N2CCCC2=O)c1` (stereo unspecified), for which the Potency result in experiment [1], in experiment [3] and in experiment [4] was “inactive” each time. Moreover, in experiment [2], the activity change, negative = inhibition is -12.3% [at 11.4 µM].
Take `O=C1C2Cc3c([nH]c4ccccc34)C(c3ccccc3)N2C(=O)C2Cc3c([nH]c4ccccc34)C(c3ccccc3)N12` (stereo unspecified): the Potency entry in experiment [1], in experiment [3] and in experiment [4] was “inactive” in each case. Besides, in experiment [2], the activity change, negative = inhibition was -20.8% [at 11.4 µM].
As to `Cc1c(OCc2ccccc2)cccc1OCc1ccccc1`, the Potency result in experiment [1], in experiment [3] and in experiment [4] was “inactive” each time. In addition, the activity change, negative = inhibition in experiment [2] is -25.2% [at 11.4 µM].
With `OCC1OC(C#Cc2ccccc2)C=CC1OCc1ccccc1` (stereo unspecified), the Potency result in experiment [1] and in experiment [3] was “inactive” each time. Moreover, the activity change, negative = inhibition in experiment [2] is -24.2% [at 11.4 µM]. Besides, in experiment [4], the Potency is 12.6 nM (active).
On to `CC(O)CCCCCCC/C=C/C=C/C(N)=O` (stereo unspecified), for which the Potency entry in experiment [1], in experiment [3] and in experiment [4] was “inactive” throughout. The activity change, negative = inhibition in experiment [2] was -10.1% [at 11.4 µM].
For the molecule `COC(=O)/C=C/C1c2ccccc2C(OC)C1C` (stereo unspecified), the Potency result in experiment [1], in experiment [3] and in experiment [4] was “inactive” each time. For the same molecule, the activity change, negative = inhibition in experiment [2] is -4.29% [at 11.4 µM].
As for `COC(=O)NC(CC(C)=O)c1cccc(F)c1` (stereo unspecified), the Potency entry in experiment [1], in experiment [3] and in experiment [4] was “inactive” throughout. In addition, the activity change, negative = inhibition in experiment [2] was -53.6% [at 11.4 µM].
Regarding `CCOC(=O)OCC1OC(c2ccccc2)C=CC1Oc1ccc2oc(=O)cc(C)c2c1` (stereo unspecified), the Potency entry in experiment [1], in experiment [3] and in experiment [4] was “inactive” throughout. In addition, in experiment [2], the activity change, negative = inhibition was -10.6% [at 11.4 µM].
For `COC(=O)NC(c1ccco1)[C@@]1(C(=O)OC)CCCC1=O` (stereo partly specified), the Potency entry in experiment [1], in experiment [3] and in experiment [4] was “inactive” each time. Moreover, the activity change, negative = inhibition in experiment [2] is -10.6% [at 11.4 µM].
With `COC(=O)C/C=C1\c2ccccc2C(OC)C1C` (stereo unspecified), the Potency entry in experiment [1] and in experiment [4] was “inactive” in each case. For the same molecule, the activity change, negative = inhibition in experiment [2] was -21.3% [at 11.4 µM].
Take `CCOP(=O)(CC(C(C)=O)C(O)c1ccccc1)OCC` (stereo unspecified): the Potency result in experiment [1], in experiment [3] and in experiment [4] was “inactive” in each case. Moreover, the activity change, negative = inhibition in experiment [2] is -15.8% [at 11.4 µM].
